Source: paper PMC4336329 (PLoS ONE, 2015)
Screen size: about 310,000 compounds; about 14,000 (4.5%) showed an effect of 50% or more. The effect is printed as a negative number. The list comes from a sample in which strong results are over-represented; it also holds similar structures and randomly drawn compounds.

biological target: human ether-à-go-go-related gene (hERG) potassium channel (human, UniProt Q12809); test: primary screen, population patch clamp on CHO cells stably expressing hERG; higher = less effect of the substance
Sequence (Q12809 whole entry, looked up): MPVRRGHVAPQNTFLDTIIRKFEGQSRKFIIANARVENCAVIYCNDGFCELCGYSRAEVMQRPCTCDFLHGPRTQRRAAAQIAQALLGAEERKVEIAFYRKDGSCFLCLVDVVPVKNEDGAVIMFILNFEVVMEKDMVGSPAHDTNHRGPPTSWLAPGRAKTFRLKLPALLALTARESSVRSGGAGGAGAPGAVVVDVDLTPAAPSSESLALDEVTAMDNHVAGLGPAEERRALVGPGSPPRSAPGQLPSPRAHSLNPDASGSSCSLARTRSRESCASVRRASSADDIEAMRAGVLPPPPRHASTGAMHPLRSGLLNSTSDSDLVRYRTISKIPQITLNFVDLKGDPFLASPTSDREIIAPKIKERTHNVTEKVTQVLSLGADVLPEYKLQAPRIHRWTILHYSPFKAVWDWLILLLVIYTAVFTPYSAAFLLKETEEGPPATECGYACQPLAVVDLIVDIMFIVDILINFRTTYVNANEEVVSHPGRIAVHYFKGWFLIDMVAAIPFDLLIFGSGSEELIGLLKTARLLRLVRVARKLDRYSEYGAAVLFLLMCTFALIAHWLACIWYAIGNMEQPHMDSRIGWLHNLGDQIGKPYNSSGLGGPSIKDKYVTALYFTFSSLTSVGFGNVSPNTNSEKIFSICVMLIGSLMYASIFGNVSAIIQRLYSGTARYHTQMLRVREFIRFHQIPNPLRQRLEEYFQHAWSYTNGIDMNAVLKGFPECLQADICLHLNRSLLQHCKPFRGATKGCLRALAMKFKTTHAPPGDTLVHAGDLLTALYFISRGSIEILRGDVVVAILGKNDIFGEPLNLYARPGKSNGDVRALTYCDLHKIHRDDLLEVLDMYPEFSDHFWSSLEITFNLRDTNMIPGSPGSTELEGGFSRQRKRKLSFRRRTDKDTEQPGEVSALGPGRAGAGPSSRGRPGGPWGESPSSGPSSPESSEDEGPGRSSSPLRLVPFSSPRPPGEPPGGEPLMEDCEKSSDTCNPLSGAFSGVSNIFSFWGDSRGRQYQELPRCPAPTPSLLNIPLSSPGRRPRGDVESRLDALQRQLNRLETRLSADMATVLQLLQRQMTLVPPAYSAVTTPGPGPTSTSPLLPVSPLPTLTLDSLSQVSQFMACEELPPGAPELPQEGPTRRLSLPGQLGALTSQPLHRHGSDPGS
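Further: peak tail current of the secondary pulse compared with the same well before compound.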

Compared with `COc1ccc(-c2nn(-c3ccccc3)cc2/C=N/N=C(N)N)cc1OC`, `COc1ccc(/C=C/C(=O)c2ccc(NC3=NCCCS3)cc2)cc1OC` is lower in “hERG current change (%, negative = inhibition) at 10uM” value: -27.8% for the first, -37.7% for the second.

First: CCN(CCCCCCN)c1ccc2c(=O)[nH][nH]c(=O)c2c1
Second: COCCn1c(=NC(=O)CN2C(=O)CCC2=O)sc2cc(S(N)(=O)=O)ccc21
The “hERG current change (%, negative = inhibition) at 10uM” value of the first is higher: 6.75% for the first, -9.48% for the second.

Going from `Cc1ccc(CN(C(=O)Cn2nnc3ccccc32)C(C(=O)NCc2ccco2)c2cccs2)cc1` (centres unmarked) to `COc1ccc(Cn2c(=O)[nH]c3cc(C(=O)Nc4ccccc4C)ccc32)cc1`, the “hERG current change (%, negative = inhibition) at 10uM” value rises from -23.1% to 2.66%.

Compared with `CN(C(=O)COC(=O)c1ccc2c(c1)OCO2)C1CCS(=O)(=O)C1` (centres unmarked), `NC1=C([N+](=O)[O-])C(c2ccc3c(c2)OCO3)C2=C(CCCC2=O)O1` (centres unmarked) is higher in “hERG current change (%, negative = inhibition) at 10uM” value: 9.31% for the first, 10.8% for the second.

First: O=C(/C=C/c1cccc([N+](=O)[O-])c1)N1CCN(c2ccccn2)CC1
Second: O=S(=O)(c1cccc(F)c1)N1CCCN(c2ccc(C(F)(F)F)cn2)CC1
The “hERG current change (%, negative = inhibition) at 10uM” value of the first is lower: -41.2% for the first, -27.3% for the second.

Compared with `CC(CC(=O)Nc1ccccc1)n1ccnc1` (centres unmarked), `O=C(CCC(=O)OCc1ccc(Br)cc1)Nc1ccccc1` is higher in “hERG current change (%, negative = inhibition) at 10uM” value: -5.07% for the first, 8.45% for the second.

First: O=c1cccc(-c2ccccc2)[nH]1
Second: CC(C)(C)N=Cc1cc(-c2ccccc2)sc1O
The “hERG current change (%, negative = inhibition) at 10uM” value of the first is higher: -2.53% for the first, -17.2% for the second.

Going from `COc1ccc2nc(N3CCOCC3)cc(C)c2c1` to `COc1cccc(NC(=O)N2CCOCC2)c1`, the “hERG current change (%, negative = inhibition) at 10uM” value falls from -0.452% to -14.8%.

First: Cc1ccccc1NC(=O)c1cccc2nc3ccccc3nc12
Second: Cc1cccc(NC(=O)c2cccc(S(=O)(=O)N(C)c3ccccc3)c2)n1
The “hERG current change (%, negative = inhibition) at 10uM” value of the first is higher: 13.8% for the first, -28.7% for the second.

Compared with `O=C(Nc1cc(S(=O)(=O)N2CCOCC2)ccc1Oc1ccc(F)cc1)C1=COCCO1`, `CCOc1ccc(Oc2ccc(S(=O)(=O)N3CCOCC3)cc2NC(=O)C2=COCCO2)cc1` is higher in “hERG current change (%, negative = inhibition) at 10uM” value: -69.8% for the first, -41.9% for the second.

Going from `Cc1ccc(C(=O)Nc2cc(S(=O)(=O)N3CCOCC3)ccc2N2CCCC2)cc1` to `O=C(Nc1cc(S(=O)(=O)N2CCOCC2)ccc1N1CCCC1)c1ccc(F)cc1`, the “hERG current change (%, negative = inhibition) at 10uM” value falls from -8.42% to -82.3%.

Compared with `O=C(Nc1cc(S(=O)(=O)N2CCOCC2)ccc1N1CCCC1)C1CC1`, `O=C(Nc1cc(S(=O)(=O)N2CCOCC2)ccc1N1CCCCC1)c1ccc(Cl)cc1` is lower in “hERG current change (%, negative = inhibition) at 10uM” value: -0.0868% for the first, -1.07% for the second.

Going from `CCN(CC)S(=O)(=O)c1ccc(N2CCOCC2)c(NC(=O)Cc2ccccc2)c1` to `CCN(CC)S(=O)(=O)c1ccc(N2CCOCC2)c(NC(=O)COc2ccccc2)c1`, the “hERG current change (%, negative = inhibition) at 10uM” value rises from -36.2% to -11.1%.

Going from `O=C(COC(=O)c1ccc(F)cc1)Nc1cc(S(=O)(=O)N2CCOCC2)ccc1N1CCCC1` to `O=C(Nc1ccc(F)cc1)Nc1cc(S(=O)(=O)N2CCOCC2)ccc1N1CCCC1`, the “hERG current change (%, negative = inhibition) at 10uM” value falls from -28.2% to -97.4%.

Compared with `O=C(Nc1cc(S(=O)(=O)N2CCCCC2)ccc1Oc1ccccc1)C1=COCCO1`, `O=C(Nc1ccccc1)Nc1cc(S(=O)(=O)N2CCOCC2)ccc1N1CCCC1` is lower in “hERG current change (%, negative = inhibition) at 10uM” value: -10.6% for the first, -71% for the second.

Going from `O=C(Nc1cc(S(=O)(=O)N2CCOCC2)ccc1N1CCOCC1)c1ccc(S(=O)(=O)N2CCCCC2)cc1` to `O=C(Nc1ccc(Cl)cc1)Nc1cc(S(=O)(=O)N2CCOCC2)ccc1N1CCCC1`, the “hERG current change (%, negative = inhibition) at 10uM” value falls from -1.72% to -54.5%.

Compared with `CCN(CC)S(=O)(=O)c1ccc(N2CCOCC2)c(NC(=O)CNCCc2ccccc2)c1.O=C(O)C(=O)O`, `CCN(CC)S(=O)(=O)c1ccc(N2CCOCC2)c(NC(=O)c2ccccc2)c1` is higher in “hERG current change (%, negative = inhibition) at 10uM” value: -63.8% for the first, -25.6% for the second.

Going from `C/C=C/c1ccc(OCC(=O)Nc2cc(OC)c(OC)c(OC)c2)c(OC)c1` to `COc1cccc(OC)c1C(=O)OCC(=O)NCC(C)C`, the “hERG current change (%, negative = inhibition) at 10uM” value rises from -3.16% to 24.7%.

Going from `CC(C)(C)c1cc(NC(=O)c2cccc([N+](=O)[O-])c2)no1` to `CCN(CC)S(=O)(=O)c1ccc(N2CCOCC2)c(NC(=S)NC(=O)c2ccco2)c1`, the “hERG current change (%, negative = inhibition) at 10uM” value falls from 3.8% to -66.5%.

Compared with `O=C1CCCC2=C1C(c1ccco1)Nc1ccc(C(=O)c3ccccc3)cc1N2` (centres unmarked), `C=CCNC(=O)c1ccccc1NC(=O)C1COc2ccccc2O1` (centres unmarked) is lower in “hERG current change (%, negative = inhibition) at 10uM” value: 6.94% for the first, 4.92% for the second.

Going from `CC(=O)Nc1ccccc1OCC(=O)NC1CCCCC1C` (centres unmarked) to `O=C(c1ccccn1)N(Cc1ccco1)C1(C(=O)NC2CCCCC2)CCCCC1`, the “hERG current change (%, negative = inhibition) at 10uM” value rises from 8.59% to 10.9%.

Compared with `NS(=O)(=O)c1cccc(-n2cnnn2)c1`, `CCN(CC)S(=O)(=O)c1ccc(N2CCOCC2)c(NC(=O)c2ccc(F)cc2)c1` is lower in “hERG current change (%, negative = inhibition) at 10uM” value: -6.93% for the first, -72.3% for the second.

First: O=C(Nc1ccccc1F)Nc1cc(S(=O)(=O)N2CCOCC2)ccc1N1CCCC1
Second: O=C(Nc1cccc(Cl)c1)Nc1cc(S(=O)(=O)N2CCOCC2)ccc1N1CCCC1
The “hERG current change (%, negative = inhibition) at 10uM” value of the first is higher: -19% for the first, -38.9% for the second.

Compared with `O=C(NC(=S)Nc1cc(S(=O)(=O)N2CCOCC2)ccc1N1CCOCC1)c1ccco1`, `O=C(NC(=S)Nc1ccccc1N1CCOCC1)c1ccco1` is higher in “hERG current change (%, negative = inhibition) at 10uM” value: -39.4% for the first, 9.73% for the second.

Compared with `CCN(CC)S(=O)(=O)c1ccc(N2CCOCC2)c(NC(=O)c2ccc(NC(C)=O)cc2)c1`, `O=C(Nc1ccc(Cl)c(Cl)c1)Nc1cc(S(=O)(=O)N2CCOCC2)ccc1N1CCCC1` is lower in “hERG current change (%, negative = inhibition) at 10uM” value: -0.15% for the first, -16.6% for the second.

Compared with `CCC1CCCCN1C(=O)Cn1c(=O)n(CCC(=O)NCc2ccco2)c(=O)c2sccc21` (centres unmarked), `Cc1cc(Cl)ccc1OC(C)C(=O)NN1C(=O)c2ccccc2C1=O` (centres unmarked) is higher in “hERG current change (%, negative = inhibition) at 10uM” value: -6.12% for the first, 20.9% for the second.

For `c1ccc(CCNc2ncnc3ccccc23)cc1`, the “hERG current change (%, negative = inhibition) at 10uM” value was -43.2%.
